LYPLA2 counter: LYPLA2 (human) inhibition in PME1 counter-screen | O95372 | recombinant LYPLA2, FP-Rh probe fluorescence polarization | inhibition, % at 5.9 µM | 320,000 tested, 0.38% active | AID 2177;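 active means inhibition above the screen-wide mean plus 3 SD, limit set per campaign, cut at about 26% in these data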;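 further: 0% = LYPLA2 with DMSO and 100% = wells lacking LYPLA2 enzyme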
Target sequence (O95372 whole entry, looked up): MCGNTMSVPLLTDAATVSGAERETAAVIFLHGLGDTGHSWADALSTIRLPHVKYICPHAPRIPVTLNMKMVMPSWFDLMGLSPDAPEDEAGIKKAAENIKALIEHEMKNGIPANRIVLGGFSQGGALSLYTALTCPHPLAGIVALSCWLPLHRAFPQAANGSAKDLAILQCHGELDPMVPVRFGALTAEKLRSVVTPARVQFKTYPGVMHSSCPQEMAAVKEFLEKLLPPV
PME-1 inh: blocks human protein phosphatase methylesterase 1; Q9Y570; recombinant PME-1, FP-Rh probe fluorescence polarization; inhibition, % at 5.9 µM; 320,000 tested, 0.53% active; AID 2130;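 active means inhibition above the campaign mean of all compounds plus 3 SD, cut at about 26% in these data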;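 further: competitive labeling of PME-1 active site by serine hydrolase directed probe; 0% = PME-1 with DMSO and 100% = wells lacking PME-1 enzyme; inhibitors block probe labeling so polarization falls and inhibition rises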
PAD4 inh: blocks human protein arginine deiminase 4. Q9UM07. recombinant PAD4, RCA probe fluorescence polarization. inhibition, % at 6.36 µM. 330,000 tested, 0.41% active. AID 485272;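 active means percent inhibition above a cutoff equal to the mean of all tested compounds plus 3 SD, cut at about 15% in these data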;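 further: 0% = PAD4 with RCA probe and DMSO and 100% = probe without PAD4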
LYPLA1 inh: LYPLA1 (human) inhibition in PME1 counter-screen. 320,000 tested, 0.16% active. AID 2174. recombinant LYPLA1, FP-Rh probe fluorescence polarization. inhibition, % at 5.9 µM;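 active means inhibition above the mean of all tested compounds plus 3 SD, set per campaign, cut at about 14% in these data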;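 further: inhibitors block serine hydrolase probe labeling of LYPLA1 so polarization falls; 0% = enzyme with DMSO and 100% = wells lacking LYPLA1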
Target sequence (O75608 whole entry, looked up): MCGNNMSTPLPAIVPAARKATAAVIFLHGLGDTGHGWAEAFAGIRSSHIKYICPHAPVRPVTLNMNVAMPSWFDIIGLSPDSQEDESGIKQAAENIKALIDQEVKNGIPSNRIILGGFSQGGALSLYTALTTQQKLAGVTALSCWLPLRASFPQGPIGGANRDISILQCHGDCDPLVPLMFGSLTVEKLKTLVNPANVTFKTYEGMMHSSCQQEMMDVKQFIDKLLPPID
Fam108B counter: Fam108B inhibition, counter-screen for RBBP9 inhibitors | recombinant Fam108B, FP-Rh probe fluorescence polarization | inhibition, % at 9.51 µM | 300,000 tested, 0.33% active | AID 1947;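 active means inhibition above the screen mean inhibition plus 3 SD, computed separately per campaign, cut at about 18% in these data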;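 further: inhibitors lower polarization as less probe binds the enzyme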
GSTO1 inh: blocks human GSTO1 in RBBP9 counter-screen; P78417; recombinant GSTO1, activity-based probe fluorescence polarization; inhibition, % at 5.96 µM; 300,000 tested, 1.1% active; AID 1974;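 active means inhibition above the campaign mean inhibition plus 3 SD, cut at about 35% in these data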;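 further: 0% = GSTO1-1 with DMSO and 100% = wells lacking GSTO1-1 enzyme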
Target sequence (P78417 whole entry, looked up): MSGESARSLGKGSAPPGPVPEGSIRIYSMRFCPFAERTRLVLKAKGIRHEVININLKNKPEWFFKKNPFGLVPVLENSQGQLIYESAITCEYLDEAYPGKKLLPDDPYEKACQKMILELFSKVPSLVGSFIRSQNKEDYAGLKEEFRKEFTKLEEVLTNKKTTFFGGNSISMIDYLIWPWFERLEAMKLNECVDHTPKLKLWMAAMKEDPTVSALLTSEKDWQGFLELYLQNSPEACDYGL
Fam108b inh conf: Fam108b (mouse) hydrolase inhibition, confirmation assay | shares compounds with Fam108B counter | recombinant Fam108b, FP-Rh probe fluorescence polarization | inhibition, % at 9.51 µM | 930 tested, 44% active;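 active means inhibition above a limit from the primary screen, the mean over all compounds plus 3 SD, cut at about 19% in these data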;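 further: 0% = median of active Fam108b wells and 100% = catalytically dead S170A mutant; inhibitors free the probe so polarization falls as inhibition rises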
Fam108b ABPP HTS: inhibits mouse Fam108b in gel-based ABPP | shares compounds with Fam108B counter | recombinant Fam108b, fluorophosphonate probe | inhibition, % at 20 µM | 260 tested, 44% active | AID 588649; in the data active means inhibition above about 40%
Starred values were filed as active, the others as inactive; . = no result shown; + = active, no number. Most compounds without a hit are left out; they make up all but 1.8% or so of the library.

SMILES	LYPLA2 counter	PME-1 inh	PAD4 inh	LYPLA1 inh	Fam108B counter	GSTO1 inh	Fam108b inh conf	others
O=c1c2c3c(sc2n(CCN2CCOCC2)c(=O)n1Cc1ccco1)CCCCC3	6.5	-1.4	1.1	-5.0	20.4*	-2.7	16.3
Cc1c(NC(=O)Nc2ccc(Cl)c(Cl)c2)sc(=S)n1C	10.9	29.7*	0.8	-6.7	31.6*	-11.2	25.1*
Cc1ccc2nc(CSc3nc(C)ccc3C#N)[nH]c2c1	4.3	4.2	-1.7	-5.7	41.6*	-2.2	39.6*	Fam108b ABPP HTS=55.0*
O=C(Cc1cccc2ccccc12)Nc1nc(-c2cccc([N+](=O)[O-])c2)cs1	-18.5	14.0	-0.8	-18.9	19.6*	-1.6	8.9
CCOC(=O)[C@@H]1[C@H]2COc3ccccc3[C@H]2N2C(=O)N(c3cccc(C)c3)C(=O)[C@]12C	.	.	-2.2	.	.	.	.
COc1cccc(=O)c2c(C)n(-c3ccc(C(=O)O)cc3)c(C)c12	2.1	-17.4	2.7	-0.5	18.4*	29.8	0.6
O=C1CC(c2ccccc2)Oc2cc(O)cc(O)c21 (stereo unspecified)	8.6	5.1	4.8	-2.8	-1.4	12.0	.
COc1cc(/C=N/NC(=O)c2ccc(CN3C(=O)c4cccc5cccc3c45)cc2)cc(OC)c1O	-7.4	16.6	-2.0	-10.4	30.6*	-16.1	22.2*
O=S(=O)(Nc1ccc(-n2cnnn2)cc1)c1cccs1	6.0	-1.4	-3.8	3.7	.	.	.
O=C(Nc1ccc2[nH]c(=S)sc2c1)Nc1ccccc1F	-2.1	78.1*	-3.8	-6.3	26.1*	2.4	48.6*	Fam108b ABPP HTS=90.0*
O=[N+]([O-])c1ccc(NN=Cc2ccccc2O)cc1	.	.	.	.	.	.	.	Fam108b ABPP HTS=90.0*
COc1ccc(NC(=O)c2cccc(N3C(=O)c4ccc(C(=O)Nc5ccc(OC)c(O)c5)cc4C3=O)c2)cc1O	16.2	20.4	-0.6	0.3	21.0*	13.4	25.7*
COc1ccc(C(=O)N2CCCC(CCC(=O)NCc3ccccc3F)C2)c(OC)n1 (stereo unspecified)	-3.7	-3.7	-5.1	-1.9	0.1	-3.1	.
O=[N+]([O-])c1ccc(N/N=C/c2c[nH]c3ccccc23)c(S(=O)(=O)Nc2ccc(Cl)cc2)c1	-1.2	-0.5	-0.7	2.0	37.5*	0.8	+
CCCCCCCCCCCCCCCC[N+](C)(C)CCN(Cc1ccc(OC)cc1)c1ncccn1	6.9	5.6	8.2	-1.3	21.9*	3.8	22.4*
CCN(CC)c1ccc(NC(=O)c2cc3c(OC)cccc3[nH]2)cc1	5.7	19.6	-1.8	-7.4	20.6*	-1.4	3.1
COc1ccc(C2C(C(=O)/C=C/c3ccco3)=C(O)C(=O)N2CCN2CCOCC2)cc1 (stereo unspecified)	-0.7	-7.7	-3.3	-2.9	2.8	12.5	.
O=[N+]([O-])c1ccc(NN=Cc2c[nH]c3ccccc23)c(S(=O)(=O)Nc2ccc(Cl)cc2)c1	.	.	.	.	.	.	.	Fam108b ABPP HTS=90.0*
CCN(CC)c1nc(N)c2c(N)n(-c3ccccc3C)c(=S)c(C#N)c2c1C#N	10.2	10.3	-1.3	2.7	20.2*	-6.0	7.2
O=c1oc(-c2ccccc2Cl)nc2ccsc12	-1.7	2.1	5.1	-5.3	34.0*	-23.0	32.1*	Fam108b ABPP HTS=85.0*
O=C(Nc1cccc(-c2csc(Nc3ccccc3)n2)c1)c1cc([N+](=O)[O-])cc(C(F)(F)F)c1	-5.2	31.5*	0.8	-16.0	37.1*	-4.7	21.1*
CCc1ccccc1NC(=O)CNC(=O)CNC(=O)c1cccs1	-3.3	-0.7	1.9	0.8	.	.	.
O=C(COC(=O)c1cccnc1)c1ccc(Cl)cc1	6.2	-2.5	0.4	0.0	-0.1	20.7	.
O=C(Nc1ccc(S(=O)(=O)Nc2nccs2)cc1)c1cccc(F)c1	-7.5	-2.6	-6.0	-6.0	1.6	-4.1	.
CS(=O)(=O)N(CC(=O)NCC1CCCO1)c1cc(Cl)ccc1Cl (stereo unspecified)	-2.1	0.3	-4.6	-0.8	2.0	-5.9	.
SMILES	LYPLA2 counter	PME-1 inh	PAD4 inh	LYPLA1 inh	Fam108B counter	GSTO1 inh	Fam108b inh conf	others
Cc1cc(CSc2ccccc2)ccc1NC(=O)c1ccc(Cl)c([N+](=O)[O-])c1	12.8	-2.3	-3.3	4.6	25.5*	4.0	62.6*	Fam108b ABPP HTS=20.0
Oc1c(Br)cc(Br)c(/C=N/n2c(-c3ccccc3)n[nH]c2=S)c1Br	5.5	37.9*	-6.0	1.6	19.1*	-14.5	16.0
CC(C)CN(C(=O)c1cc(=O)[nH]c2ccccc12)c1c(N)n(Cc2ccccc2)c(=O)[nH]c1=O	7.2	-6.6	1.6	1.3	2.9	-6.6	.
CC1=NN(C(N)=S)C(=O)C1N=Nc1c(Br)cc(Br)cc1Br (stereo unspecified)	5.1	8.9	1.8	-0.8	29.5*	-14.3	33.4*	Fam108b ABPP HTS=35.0
Cc1oc(-c2ccccc2)nc1CS(=O)CC(=O)NC1CCCC1 (stereo unspecified)	1.5	4.8	-5.2	0.7	-3.5	-1.7	.
CC(C)(C)c1ccc(S(=O)(=O)Nc2ccccn2)cc1	-1.2	-2.8	-3.3	-1.3	0.3	5.5	.
O=C(NC(CSCc1ccccc1)C(=O)N/N=C/c1ccc(O)cc1O)c1ccc([N+](=O)[O-])cc1 (stereo unspecified)	-20.9	0.1	-4.3	-28.7	23.4*	-35.8	-9.6
O=C(Nc1ccc2[nH]c(=S)sc2c1)c1ccccc1	6.7	-1.6	14.1	-3.0	-0.1	0.9	.
O=C(Nc1cccc(-c2csc(Nc3ccc(Cl)cc3)n2)c1)c1cc([N+](=O)[O-])cc(C(F)(F)F)c1	6.2	35.5*	3.1	-20.5	58.9*	-5.3	67.6*	Fam108b ABPP HTS=100.0*
Cc1ccc(NC(=S)N/N=C2\CC(C)(C)Oc3ccc(O)cc32)cc1	-2.5	13.7	3.1	-0.2	1.2	-2.0	.
COc1cc(OC)cc(-c2nnc(Nc3nc4c(F)cccc4s3)o2)c1	2.4	61.0*	-6.1	2.6	18.9*	17.4	13.1
CCOC(=O)c1nc2ccccc2nc1C	2.0	4.7	-1.4	-1.7	2.1	0.1	.
Cn1ccnc1C(O)c1ccccc1 (stereo unspecified)	4.1	-0.4	1.1	1.2	-1.3	3.2	.
Cc1onc(-c2ccccc2)c1C(=O)NC1CCC(C)CC1 (stereo unspecified)	4.0	1.7	-2.1	0.9	.	.	.
O=[N+]([O-])c1ccc(NN=Cc2cccc(O)c2O)cc1	.	.	.	.	.	.	.	Fam108b ABPP HTS=40.0*
COc1ccccc1NC(=O)/C(C#N)=C/c1cccn1C	0.0	-3.2	-4.7	-1.7	-3.1	1.3	.
CCOC(=O)C1=C(O)c2ccccc2C(=O)/C1=C\c1ccc(CC)cc1	4.0	6.2	-41.9	0.4	2.6	31.4	.
COCCCNC(=O)C[C@H]1C[C@H](C(=O)N2CCOCC2)[C@@]2(C)c3[nH]c4cc(CCC(=O)N(C)C)ccc4c3CCN2C1=O	.	.	0.5	.	.	.	.
CC(=O)c1cccc(NC(=O)c2cc(S(=O)(=O)N3CCOCC3)cs2)c1	7.5	2.2	0.0	0.7	-5.0	2.2	.

High-throughput results: PubChem, The Scripps Research Institute Molecular Screening Center
